# Data taken from PubChem BioAssay (NCI).
# This is part of a sample that, as a whole, favours compounds with a hit. Of some 83,000 tested, about 20% had one in any assay.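 Each cell line was grown in a 96-well plate and treated with one concentration of compound for 48 hours. Values below 10 were considered active.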 Values without a mark were called inactive. Activity calls are given as the source filed them.
# Experiments:
# Experiment in all cases: NCI-60 one-dose screen, 48 h (100 = growth as untreated, 0 = no growth, -100 = all killed)
# Conditions in all cases: 10 µM unless noted
# SR leukemia = test system: SR leukemia
# RPMI-8226 leukemia = test system: RPMI-8226 leukemia
# OVCAR-8 ovarian = test system: OVCAR-8 ovarian
# OVCAR-5 ovarian = test system: OVCAR-5 ovarian
# OVCAR-4 ovarian = test system: OVCAR-4 ovarian
# SK-OV-3 ovarian = test system: SK-OV-3 ovarian
# IGROV1 ovarian = test system: IGROV1 ovarian
# OVCAR-3 ovarian = test system: OVCAR-3 ovarian
# HS 578T breast = test system: HS 578T breast
# NCI/ADR-RES ovarian = test system: NCI/ADR-RES ovarian
Structure (SMILES),growth (SR leukemia),growth (RPMI-8226 leukemia),growth (OVCAR-8 ovarian),growth (OVCAR-5 ovarian) [%],growth (OVCAR-4 ovarian) [%],growth (SK-OV-3 ovarian) [%],growth (IGROV1 ovarian),growth (OVCAR-3 ovarian),growth (HS 578T breast),growth (NCI/ADR-RES ovarian) [%]
COc1cc(-c2cc(-c3cccs3)c(C#N)c(N3CCOCC3)n2)cc(OC)c1OC,-1.19% (active),44.2%,74.3%,96.4,85.8,141,73.5%,149%,90.6%,58.2
CCOC(=O)C(=Cc1cccc(Br)c1)C(=O)OCC,3.67% (active),12.9%,29.5%,42.9,48.2,86.2,47.8%,15.6%,25.6%,11.7
CCOP(=O)(OCC)c1nc(-c2ccccc2)oc1NCc1cccnc1,102%,101%,106%,101,112,106,100%,110%,109%,105
O=C1CNC(c2ccccc2)C(c2ccccc2)N1 (stereo not given),106%,75.2%,98%,86.5,89,107,93%,107%,86.1%,81
O=C(NNc1nccc(Nc2ccc(S(=O)(=O)Nc3ccncc3)cc2)n1)c1ccccc1,87.6%,95.6%,99.4%,101,106,107,102%,100%,110%,85.4
Oc1ccc(CCn2c(O)c(/C=C3\CN=c4ccccc4=N3)sc2=S)cc1,20.9%,33.8%,86.8%,95.6,80.5,79.5,39.9%,44.7%,68.5%,65.7
Nc1nc2c([nH]1)c1[nH]c3ccccc3c1c1[nH]c3ccccc3c21,-24.9% (active),-22.7% (active),57.5%,85.9,66.8,86.1,58.9%,36.6%,47.2%,86.5
C/C(=C(/c1ccc(Cl)cc1)c1ccc(OCCN2CCCC2)cc1)c1ccc(Cl)cc1,4.02% (active),57.8%,88.8%,88.9,95.1,108,81.1%,88.3%,90.9%,90.4
CN(C)CC(=O)Nc1ccc2ncnc(Nc3ccc(Oc4cccc(C(F)(F)F)c4)c(Cl)c3)c2c1,-1.46% (active),31.2%,55.5%,82.6,51.5,19.7,8.24% (active),42.5%,79.1%,54.3
COc1ccc(N2CCC(=O)NC2=S)cc1,116%,105%,106%,102,106,103,108%,109%,98.7%,98
O=C(Cn1cc(CN2C(=O)c3ccccc3S2(=O)=O)nn1)Nc1nc2ccccc2s1,121%,107%,102%,101,100,79,93.4%,102%,110%,97.6
COC1C[C@H](O[C@@H]2C[C@H](O[C@@H]3C[C@H](O[C@@H]4C(=O)c5c(cc6cc(O[C@H]7C[C@@H](O[C@H]8C[C@@H](O)[C@H](O)C(C)O8)[C@H](O)C(C)O7)c(C)c(O)c6c5O)C[C@H]4C(OC)C(=O)[C@@H](O)[C@@H](C)O)OC(C)[C@H]3O)OC(C)[C@@H]2O)OC(C)[C@@H]1O (stereo not given in full),10.2%,-1.8% (active),2.54% (active),14.2,12.1,16.6,9.46% (active),3.14% (active),7.26% (active),82.4
O=C1Nc2ccc(I)cc2C1=O,100%,144%,90.7%,98.6,101,108,46.6%,74.7%,97.8%,97.2
O=C1C(Cl)=C(Nc2ccc(O)cc2)C(=O)N1Cc1ccc(Cl)cc1,5.96% (active),26.1%,65%,85.3,77.5,88.1,30.5%,40.8%,78.6%,81.3
CCn1c(SCC(=O)c2ccc(Br)cc2)nnc1-c1ccncc1,98.3%,103%,109%,108,101,118,115%,106%,105%,107
COCCn1c(-c2csc(-c3cn(C)c4ccc(OC)cc34)n2)cc2cccnc21,18.4%,65.4%,59.7%,79.9,55.9,65.2,94.5%,65.5%,58.5%,46.4
